7 compounds from PubChem BioAssay (NCI) can be followed below.

Test [1] can be described thus: NCI Yeast Anticancer Drug Screen. Data for the rad50 strain (AID 155).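 Note: 0% = growth of vehicle-only cultures of the same strain.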 The note with it: S. cerevisiae rad50 strain growth inhibition, stronger effect = higher value. A digest of the protocol:
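Cells are treated with compound, grown, and their growth is then scored against vehicle-only cultures of the same repair-deficient yeast strain.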

Test [2] in a line: NCI Yeast Anticancer Drug Screen. Data for the mec2-1 strain (AID 157). The following applies: S. cerevisiae mec2-1 strain, stronger effect = higher value. Summed up: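 Compounds were applied to mec2-1 yeast cells. Their growth was then compared with that of vehicle-treated cultures to give growth inhibition.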
Test [3] in a line: NCI Yeast Anticancer Drug Screen. Data for the sgs1 mgt1 strain (AID 161).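 Note: 0% = growth of cultures given vehicle only.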 The following applies: S. cerevisiae sgs1 mgt1 strain, stronger effect = higher value. A digest of the protocol: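 Growth of a repair-deficient yeast mutant was monitored after compound treatment and expressed as inhibition relative to vehicle-treated cultures.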
Test [4] in a line: NCI Yeast Anticancer Drug Screen. Data for the cln2 rad14 strain (AID 165).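 Note: 0% = growth equal to vehicle treated cultures.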 The following applies: S. cerevisiae cln2 rad14 strain, stronger effect = higher value. A digest of the protocol: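 Strain: cln2 rad14 yeast, altered in cell cycle control and DNA damage repair. Read-out: growth inhibition vs vehicle.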
Test [5] is described as follows: NCI Yeast Anticancer Drug Screen. Data for the bub3 strain (AID 167). The following applies: S. cerevisiae bub3 mutant strain, stronger effect = higher value. A digest of the protocol:
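Part of a panel of yeast mutants defective in DNA damage repair or cell cycle regulation. Each strain is grown with compound, and inhibition is calculated relative to solvent-treated cultures.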

Test [6] is described as follows: NCI Yeast Anticancer Drug Screen. Data for the mlh1 rad18 strain (AID 175). The following applies: S. cerevisiae mlh1 rad18 strain growth inhibition, stronger effect = higher value. A digest of the protocol: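 A repair-deficient yeast strain is exposed to test compound, and growth is scored relative to vehicle-treated controls.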
Setting [7] is: at 5.0 µM (retest, dose inferred, filed as 0.5).
The mark [8] stands for this setting: at 50.0 µM (retest, dose inferred, filed as 5.0).

“And” between values parts separate entries of the source, which are not always exact repeats. Identical values can stand only once. This is part of a sample that, as a whole, favours compounds with a hit. Of some 79,000 tested, about 15% had one in any assay. Some structures have more than one record in an assay (separate samples or runs), and their calls can disagree. The source made the active and inactive calls. Cut-off read from the data, not from the text of the source: active = growth inhibition above about 70%; inactive = the rest.

As to `COc1ccccc1NC(=O)C(/C=N/C(=S)NCCNc1ccc(OC)c(OC)c1)=C(\C)O`, the growth inhibition in test [1] (setting [7]) was 1% (inactive); in test [1] (setting [8]), 3% (inactive); in test [1] (at 50.0 µM), 9.7% (inactive); in test [2] (setting [7]), -55% (inactive); in test [2] (setting [8]) it was -10% (inactive); in test [2] (at 50.0 µM), -2.25% (inactive). Moreover, the growth inhibition in test [3] (setting [7]) is 2% (inactive); in test [3] (setting [8]), -8% (inactive); in test [3] (at 50.0 µM), 16.4% (inactive); in test [4] (setting [7]), -22% (inactive); in test [4] (setting [8]) it was -14% (inactive); in test [4] (at 50.0 µM), 43.2% (inactive). In addition, the growth inhibition is 2% (inactive) in test [5] (setting [7]); -27% (inactive) in test [5] (setting [8]); 7.25% (inactive) in test [5] (at 50.0 µM); 10% (inactive) in test [6] (setting [7]); -2% (inactive) in test [6] (setting [8]); 15.1% (inactive) in test [6] (at 50.0 µM).

`OC1CN(Cc2ccccc2)C[C@@H]1O` (stereo partly specified): the growth inhibition in test [1] (setting [7]) is 8% (inactive); in test [1] (setting [8]), 99% (active); in test [1] (at 50.0 µM), 23% (inactive); in test [2] (setting [7]) it was 11% (inactive); in test [2] (setting [8]), 99% (active); in test [2] (at 50.0 µM), -7.9% (inactive). In addition, the growth inhibition in test [3] (setting [7]) is 10% (inactive); in test [3] (setting [8]), 99% (active); in test [3] (at 50.0 µM) it was -4.5% (inactive); in test [4] (setting [7]) it was 17% (inactive); in test [4] (setting [8]) it was 93% (active); in test [4] (at 50.0 µM) it was 59.6% (inactive). Besides, the growth inhibition was 11% (inactive) in test [5] (setting [7]); 99% (active) in test [5] (setting [8]); -0.5% (inactive) in test [5] (at 50.0 µM); 25% (inactive) in test [6] (setting [7]); 99% (active) in test [6] (setting [8]); 36.8% (inactive) in test [6] (at 50.0 µM).

Regarding `O=C1NC(=O)c2cc([N+](=O)[O-])ccc21`, the growth inhibition in test [1] (setting [7]) was -9% (inactive); in test [1] (setting [8]), 12% (inactive); in test [1] (at 50.0 µM), 6.65% (inactive) and 0.9% (inactive); in test [2] (setting [7]) it was 0% (inactive); in test [2] (setting [8]), 4% (inactive); in test [2] (at 50.0 µM) it was -21.9% (inactive) and 3.5% (inactive). For the same compound, the growth inhibition in test [3] (setting [7]) was -2% (inactive); in test [3] (setting [8]), 8% (inactive); in test [3] (at 50.0 µM), 5.35% (inactive) and 17% (inactive); in test [4] (setting [7]), -5% (inactive); in test [4] (setting [8]), -5% (inactive); in test [4] (at 50.0 µM) it was -1.95% (inactive) and 55% (inactive). Moreover, the growth inhibition was 0% (inactive) in test [5] (setting [7]); 13% (inactive) in test [5] (setting [8]); -0.35% (inactive) and 34.4% (inactive) in test [5] (at 50.0 µM); -4% (inactive) in test [6] (setting [7]); 12% (inactive) in test [6] (setting [8]); 11.3% (inactive) and -14.6% (inactive) in test [6] (at 50.0 µM).

As for `Oc1cccc2c1-c1ccccc1C2`, the growth inhibition in test [1] (setting [7]) is -6% (inactive); in test [1] (setting [8]) it was 96% (active); in test [1] (at 50.0 µM) it was 98.8% (active); in test [2] (setting [7]) it was 1% (inactive); in test [2] (setting [8]), 92% (active); in test [2] (at 50.0 µM), 98.9% (active). In addition, the growth inhibition is -7% (inactive) in test [3] (setting [7]); 97% (active) in test [3] (setting [8]); 98.4% (active) in test [3] (at 50.0 µM); -4% (inactive) in test [4] (setting [7]); 83% (active) in test [4] (setting [8]); 96.8% (active) in test [4] (at 50.0 µM). Also, the growth inhibition in test [5] (setting [7]) was 32% (inactive); in test [5] (setting [8]), 97% (active); in test [5] (at 50.0 µM), 98.4% (active); in test [6] (setting [7]), 9% (inactive); in test [6] (setting [8]) it was 98% (active); in test [6] (at 50.0 µM) it was 98.1% (active).

On to `O=C1Nc2ccccc2C1(O)C/C(=N/O)c1ccc2ccccc2c1` (stereo unspecified), for which the growth inhibition in test [1] (setting [7]) is 34% (inactive); in test [1] (setting [8]), 36% (inactive); in test [1] (at 50.0 µM), 35.1% (inactive); in test [2] (setting [7]) it was 27% (inactive); in test [2] (setting [8]) it was 40% (inactive); in test [2] (at 50.0 µM) it was 13.9% (inactive). For the same compound, the growth inhibition in test [3] (setting [7]) was 71% (active); in test [3] (setting [8]), 51% (inactive); in test [3] (at 50.0 µM), 49.5% (inactive); in test [4] (setting [7]) it was 52% (inactive); in test [4] (setting [8]), 44% (inactive); in test [4] (at 50.0 µM), 38% (inactive). The growth inhibition is 47% (inactive) in test [5] (setting [7]); 77% (active) in test [5] (setting [8]); 14.9% (inactive) in test [5] (at 50.0 µM); 40% (inactive) in test [6] (setting [7]); 64% (inactive) in test [6] (setting [8]); 66.5% (inactive) in test [6] (at 50.0 µM).

`Cc1ccc(S(=O)(=O)N/N=C2/C(=O)c3cccc4cccc2c34)cc1`: the growth inhibition was 6% (inactive) in test [1] (setting [7]); 74% (active) in test [1] (setting [8]); 64.5% (inactive) in test [1] (at 50.0 µM); -15% (inactive) in test [2] (setting [7]); 64% (inactive) in test [2] (setting [8]); 12.8% (inactive) in test [2] (at 50.0 µM). Also, the growth inhibition was 10% (inactive) in test [3] (setting [7]); 76% (active) in test [3] (setting [8]); 55.8% (inactive) in test [3] (at 50.0 µM); 2% (inactive) in test [4] (setting [7]); 39% (inactive) in test [4] (setting [8]); 30.5% (inactive) in test [4] (at 50.0 µM). The growth inhibition was 0% (inactive) in test [5] (setting [7]); 55% (inactive) in test [5] (setting [8]); 0.25% (inactive) in test [5] (at 50.0 µM); 33% (inactive) in test [6] (setting [7]); 92% (active) in test [6] (setting [8]); 24.8% (inactive) in test [6] (at 50.0 µM).

As to `Cc1nc2c(Br)cc(Br)cc2c(=O)n1-c1ccccc1NC1OC(CO)C(O)C(O)C1O` (stereo unspecified), the growth inhibition is 9% (inactive) in test [1] (setting [7]); 41% (inactive) in test [1] (setting [8]); -11.9% (inactive) and 65.8% (inactive) in test [1] (at 50.0 µM); 5% (inactive) in test [2] (setting [7]); 32% (inactive) in test [2] (setting [8]); -33.6% (inactive) and 17.9% (inactive) in test [2] (at 50.0 µM). The growth inhibition was 7% (inactive) in test [3] (setting [7]); 25% (inactive) in test [3] (setting [8]); -5.65% (inactive) and 47.2% (inactive) in test [3] (at 50.0 µM); 11% (inactive) in test [4] (setting [7]); 75% (active) in test [4] (setting [8]); -54.8% (inactive) and 64.5% (inactive) in test [4] (at 50.0 µM). Further, the growth inhibition in test [5] (setting [7]) is 7% (inactive); in test [5] (setting [8]) it was 56% (inactive); in test [5] (at 50.0 µM), -31.3% (inactive) and 74.8% (active); in test [6] (setting [7]), -25% (inactive); in test [6] (setting [8]), 67% (inactive); in test [6] (at 50.0 µM), -35.1% (inactive) and 75% (active).
